# Assay outcomes: PubChem BioAssay, National Center for Advancing Translational Sciences (NCATS)
# TGFb inhibitor = qHTS for Inhibitors of TGF-b; Potency, µM (doses to about 46.1 µM), without a hit: top-dose activity, negative = inhibition, hits mostly inhibitors; HepG2 CAGA-GFP TGF-b/SMAD3 reporter, GFP fluorescence, 18 h; TGF-beta stimulated, 500 pg/mL final; actives 1.2% (n = 410,000); also: % is scaled to controls: 0 for no effect and ±100 for the full control effect; nearly all actives have a fitted effect of over 65% in size
#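 GFP signal (ex488/em500-530) from TGF-beta-stimulated HEPG2 CAGA-GFP cells, 500 pg/mL final, 18 h at 37 degrees C in DMEM plus 1% FBS, normalized to unstimulated and DMSO-stimulated controls.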
# ATXN2 expr inh = Primary qHTS for Inhibitors of ATXN expression. HEK-293 ATXN2-luciferase reporter, luminescence, 24 h. actives 0.72% (n = 360,000). AID 1745845, 2022. Potency, µM (series often up to 57 µM), for inactives: at the highest dose activity change, negative = inhibition, hits mostly inhibitors; also: % is scaled to controls: 0 for no effect and ±100 for the full control effect; nearly all actives have a fitted effect of over 55% in size
#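 qHTS (up to 57 uM final) was run with 24 h compound exposure of reporter cells at 37 °C. Each well was multiplexed: SteadyGlo luminescence measured ATXN2-luciferase expression after a fluorogenic Gly-Phe-AFC viability readout (25 uM final).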
# ATXN viability = Viability Counterscreen for Primary qHTS for Inhibitors of ATXN expression; S2 cells (HEK-293 line with an ATXN2-luciferase reporter) viability, CellTiter-Fluor protease fluorescence, 24 h; Potency, µM (titrated, usually from 56.7 µM), hits mostly cytotoxic; actives 0.49% (n = 400,000); also: nearly all actives have a fitted effect of over 40% in size
# DT40 TDP1 no CPT = qHTS for Inhibitors of human tyrosyl-DNA phosphodiesterase 1 (TDP1): qHTS in cells in absence of CPT; actives 15% (n = 420,000); AID 686978, 2013; DT40 Tdp1-/- hTDP1 cells, no CPT, ATP luminescence, 48 h; Potency, µM (titrated, usually from 46.2 µM), inactives show top-dose activity change, negative = growth inhibition, hits mostly inhibitors; also: % is scaled to controls: 0 for no effect and ±100 for the full control effect; nearly all actives have a fitted effect of over 55% in size
#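 Seeded 400 DT40-hTDP1 cells/well (vehicle DMSO, no 20 nM CPT); pinned compounds; ≥48 hr at 37 °C; CellTiter-Glo luminescence as viability measure.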
# HepG2 tox = qHTS for Inhibitors of TGF-b: Cytotox Counterscreen. HepG2 CAGA-GFP viability, ATP luminescence, 18 h. Potency, µM (doses to about 46.1 µM), for inactives: at the highest dose activity change, negative = cytotoxicity, hits mostly cytotoxic. actives 0.76% (n = 410,000). AID 588856, 2011
#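 HepG2 CAGA-GFP cells (1000/well, DMEM with 1% FBS) received compound, then TGF-beta at 500 pg/mL final, and were incubated 18 hours at 37 degrees C. Viability was read by CellTiter-Glo luminescence. Media-only wells were set as complete cell-killing and DMSO as no toxicity.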
# DT40 TDP1 CPT = qHTS for Inhibitors of human tyrosyl-DNA phosphodiesterase 1 (TDP1): qHTS in cells in presence of CPT; chicken DT40 Tdp1-/-;hTDP1 cells + 20 nM CPT, ATP luminescence, 48 h; Potency, µM (doses to about 46.2 µM), for the others: at the top dose activity change, negative = growth inhibition, most hits filed as inhibitors; actives 12% (n = 420,000); AID 686979, 2013; also: % is scaled to controls: 0 for no effect and ±100 for the full control effect; nearly all actives have a fitted effect of over 55% in size
#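 Chicken DT40 Tdp1-/- cells complemented with human TDP1, 400 cells/well, exposed to compounds plus 20 nM camptothecin for at least 48 h at 37 C; viability read as ATP content by CellTiter-Glo luminescence.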
# Active calls of the source: *; i = inactive; u = inconclusive; x = no result shown; [ ] = dose if it differs, or a comment. Sampled rows, rich in hits. Any-hit rate of the full collection: about 17%. Calls follow the shape of the dose curve; as a rule, active = well fitted curve in the direction sought with a large enough effect; inconclusive = small, poorly fitted or top-dose-only effect, or another doubt; inactive = no such curve, though single readings can be large; an effect the other way counts as inactive or inconclusive. Potency is read from the fitted curve at half-maximal effect.
SMILES,TGFb inhibitor,ATXN2 expr inh,ATXN viability,DT40 TDP1 no CPT,HepG2 tox,DT40 TDP1 CPT
Cc1ccc(C)c(N2CCN(Cc3nnc(-c4ccc5c(c4)OCO5)o3)CC2)c1,-8%,11%,i,u,-16%,u
COc1ccc(C)c2sc(N(Cc3cccnc3)C(=O)CCc3ccccc3)nc12,-20%,x,x,15µM*,-3%,u
Cc1ccc(S(=O)(=O)N2CCC(C(=O)N/N=C/c3cccnc3)CC2)cc1,u,1%,i,-10%,13%,-1%
CCn1c(=O)c2cc(C(=O)NCCC(C)C)sc2c2ccccc21,-7%,-18%,i,u,18%,-47%
CCN(CC)CCN(C(=O)CCOc1ccccc1)c1nc2c(F)cc(F)cc2s1,-15%,-11%,i,18µM*,-20%,u
Cc1cc(N2O[C@]34C=C[C@]25C[C@@H](O)CC[C@]5(C)C3CC[C@]2(C)[C@@H]([C@H](C)/C=C/[C@H](C)C(C)C)CC[C@H]24)no1 (some centres undefined),-4%,6%,i,9.2µM*,1%,12µM*
CCn1c(=N)n(CC(O)COc2ccccc2)c2ccccc21 (centres undefined),32%,-19%,i,x,-16%,x
NC(=O)C(C(=O)/C=C/c1ccc(Cl)cc1)=C1SCCS1,u,x,u,8.2µM*,-34%,3.3µM*
CC(C)=N/N=C1/NC(=O)C(c2ccc(Cl)cc2)S1 (centres undefined),u,-15%,i,u,-29%,u
Cc1cccc(N2CCN(C(=O)C3CCC(CNS(=O)(=O)c4cccs4)CC3)CC2)c1C (centres undefined),-25%,u,u,13µM*,-7%,u
CC1(c2nnnn2C2CCCCC2)CCC(=O)N1Cc1ccc2c(c1)OCO2 (centres undefined),x,x,x,-19%,x,-3%
C[C@@H]1COc2cccc(N3CCN(Cc4ccccc4F)CC3)c2S(=O)(=O)N1,x,-8%,i,-4%,x,-8%
COc1cccc(CNC(=O)CCc2c(C)nc3c(c2C)c(=O)n(C)c(=O)n3C)c1,u,-8%,i,-22%,-2%,15%
CC(C)(C)NC(=O)CN(C(=O)CN1C(=O)C(=O)c2ccccc21)C(C)(C)C,5%,-6%[11.3 µM],i,1%,1%,-24%
COC(=O)C[C@H]1c2cc(F)ccc2S(=O)(=O)N1c1ccccc1,-12%,10%,i,-15%,2%,6%
CCc1ccccc1NS(=O)(=O)c1ccc2[nH]cc(C(=O)N3CCCCC3)c(=O)c2c1,-1%,14%,i,-10%,0%,-9%
CC(C)[C@H](NC(=O)N1CC(=O)Nc2ccccc21)C(=O)N[C@H](Cc1c[nH]c2ccccc12)C(=O)O,17%,-4%,i,-7%,0%,1%
C=C[C@]1(C)C=C2C(=O)[C@@]3(O)OC(=O)[C@@]4(CCCC(C)(C)[C@H]34)[C@@]2(O)CC1,u,1.6µM*,1.8µM*,1.6µM*,5.6µM*,0.65µM*
CN1CCN(C(=O)c2cc3c(s2)-c2ccccc2S(=O)(=O)C3)CC1,-27%,14%,i,-18%,-13%,2%
COc1cccc(Cn2c(C)c(CNC3CCCCC3)c(C(=O)O)c2C)c1,3%,9%,i,-1%,-3%,5%
CCOC(=O)N1CCN(S(=O)(=O)c2ccc(OC)c(Cl)c2Cl)CC1,-11%,-1%,i,13µM*,0%,u
CC(=O)Oc1ccc(-c2csc(Nc3ccccn3)n2)cc1,-23%,x,i,7.3µM*,-13%,16µM*
COc1cccc(-n2c(SCC(=O)N3CCc4ccccc43)nc3c([nH]c4ccccc43)c2=O)c1,1%,10%,i,10µM*,-20%,7.3µM*
O=S(=O)(c1ccc2nc(Nc3ccc(Br)cc3F)ccc2c1)N1CCCC1,1%,-7%,i,-22%,-31%,-19%
CC1=C(C(=O)Nc2ccccc2C(=O)N2CCN(c3ccccc3)CC2)SCCO1,-20%,x,i,18µM*,-20%,u
SMILES,TGFb inhibitor,ATXN2 expr inh,ATXN viability,DT40 TDP1 no CPT,HepG2 tox,DT40 TDP1 CPT
COc1ccc(C(=O)Oc2c(CN3CCOCC3)cc(Cl)c3cccnc23)cc1,10µM*,u,u,5.8µM*,7.9µM*,8.2µM*
COc1ccccc1N(C)S(=O)(=O)c1ccc(C)c(C(=O)N2CCCCCC2)c1,-2%,-16%,u,7.3µM*,-6%,7.3µM*
C=CC(C)(C)c1[nH]cnc1/C=C1\NC(=O)C(C(C)C)NC1=O (centres undefined),3%,-8%,u,16µM*,-1%,12µM*
CC(C)c1ccc(NC(=O)C2CCCN(S(=O)(=O)c3ccc(Br)s3)C2)cc1 (centres undefined),-9%,-20%,u,u,-9%,u
Nc1ccccc1-n1nc2ccc3ccccc3c2n1,-4%,x,x,-27%,-10%,u
O=C(CSc1nnc2scc(-c3ccccc3)n12)Nc1ccc(Cl)cc1,14%,1%,i,u,2%,-26%
Cn1nc(C(C)(C)C)cc1C(=O)NN1CCOCC1,0%,4%,i,8%,-1%,-23%
CCCNC(=O)CSc1nnc(-c2ccco2)n1C,-10%,19%,i,13µM*,-38%,23µM*
CN(C)CCNC(=O)C(=O)NCC(c1ccc2c(c1)OCO2)N1CCN(c2ccc(F)cc2)CC1 (centres undefined),-14%,-13%,i,3%,-17%,-15%
COc1ccc(C2Nc3ccccc3C(=O)N2Cc2ccccc2)cc1COc1ccccc1F (centres undefined),19%,x,x,14µM*,1%,u
CCN(CC(=O)NCc1cccs1)C(=O)c1ccc(OC)c(OC)c1,-20%,9%,i,-6%,-5%,-3%
CN(CCc1ccccn1)C(=O)CCC1CCCN(C(=O)NC2CCCCC2)C1 (centres undefined),-8%,15%,i,-3%,-18%,9%
Cc1ccc(-c2nnc(SCC(=O)NCC3CCCO3)nc2-c2ccc(C)cc2)cc1 (centres undefined),-21%,-2%,i,23µM*,4%,u
CN(C)CCCNc1ccc(-c2n[nH]c(=O)c3ccccc23)cc1[N+](=O)[O-],2%,x,i,23µM*,-14%,10µM*
